Assay results published in the supplement of paper PMC6555819.

Key:
Assay in all cases: PBM binding z-score (relative to random genomic background probes); higher = stronger binding; sequences stand for … in GC…GCGATTGACAGCGTAGAATGAAGG
[1] = system: FXR:RXRa (NR concentration 270 nM, RXRa partner concentration 90 nM)
In short: (§1)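 Random background probes are the reference for binding z-scores. These scores derive from regression-normalized fluorescence on custom Agilent 4×180K protein-binding microarrays incubated 1 h with ligand-free nuclear receptor dimers. Binding was detected with antibodies against each partner (one per run).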

[2] = system: LXRa:RXRa (NR concentration 270 nM, RXRa partner concentration 90 nM)
In short: as §1

[3] = system: LXRa homodimer (NR concentration 270 nM)
In short: as §1

[4] = system: LXRb:RXRa (NR concentration 270 nM, RXRa partner concentration 90 nM)
In short: as §1

[5] = system: LXRb homodimer (NR concentration 270 nM)
In short: as §1

[6] = system: PPARa:RXRa (NR concentration 270 nM, RXRa partner concentration 90 nM)
In short: as §1

[7] = system: PPARg:RXRa (NR concentration 180 nM, RXRa partner concentration 90 nM)
In short: as §1

[8] = system: PPARg:RXRa 270nM:90nM, anti-RXR (NR concentration 270 nM, RXRa partner concentration 90 nM)
In short: as §1

[9] = system: PPARg:RXRa 30nM:10nM, anti-RXR (NR concentration 30 nM, RXRa partner concentration 10 nM)
In short: as §1

[10] = system: PPARg:RXRa 90nM:30nM, anti-RXR (NR concentration 90 nM, RXRa partner concentration 30 nM)
In short: as §1

[11] = system: PPARg:RXRa DBDmut IVT, anti-RXR (DBD mutation: RXRa K156A/R161A, NR concentration 270 nM, RXRa partner concentration 90 nM)
In short: as §1

[12] = system: PPARg:RXRa IVT, anti-PPARg (NR concentration 270 nM, RXRa partner concentration 90 nM)
In short: as §1

[13] = system: PPARg DBDmut:RXRa IVT, anti-PPARg (DBD mutation: PPARg1 K132A/R137A, NR concentration 270 nM, RXRa partner concentration 90 nM)
In short: as §1

[14] = system: PPARg DBDmut IVT, anti-PPARg (DBD mutation: PPARg1 K132A/R137A, NR concentration 270 nM)
In short: as §1

[15] = system: PPARg homodimer (NR concentration 180 nM)
In short: as §1

[16] = system: PXR:RXRa (NR concentration 270 nM, RXRa partner concentration 90 nM)
In short: as §1

[17] = system: PXR homodimer (NR concentration 270 nM)
In short: as §1

[18] = system: RARa:RXR (NR concentration 270 nM, RXRa partner concentration 90 nM)
In short: as §1

[19] = system: RARa homodimer (NR concentration 270 nM)
In short: as §1

[20] = system: RARb:RXRa (NR concentration 270 nM, RXRa partner concentration 90 nM)
In short: as §1

Sequence | PBM binding z-score [1] | PBM binding z-score [2] | PBM binding z-score [3] | PBM binding z-score [4] | PBM binding z-score [5] | PBM binding z-score [6] | PBM binding z-score [7] | PBM binding z-score [8] | PBM binding z-score [9] | PBM binding z-score [10] | PBM binding z-score [11] | PBM binding z-score [12] | PBM binding z-score [13] | PBM binding z-score [14] | PBM binding z-score [15] | PBM binding z-score [16] | PBM binding z-score [17] | PBM binding z-score [18] | PBM binding z-score [19] | PBM binding z-score [20]
ATCTCTAGGTAAGGCTCAGTTCAGTGAAGAACGC | 0.198 | 0.107 | 0.412 | 0.0703 | 0.35 | 0.125 | 0.0741 | 0.513 | 0.188 | 0.48 | 1.94 | 1.3 | 0.628 | 1.33 | 0.996 | 0.855 | 1.22 | 0.496 | 0.033 | 0.228
CCTAGCAGGCCAGGGTCACTTAAGCATTTCGCTT | 1.75 | 1.64 | -0.562 | 1.91 | -1.39 | 2.77 | 0.597 | 1.54 | -0.349 | 0.831 | 0.351 | 1.01 | -1.25 | -0.972 | 0.813 | 2.15 | -0.248 | 2.71 | 0.0986 | 2.54
TCGAGTAGGTTTGTCGGGGCATTCAGCCAACATA | 0.314 | 0.103 | 0.0222 | 0.558 | -0.504 | 0.326 | -0.493 | 0.144 | 1.1 | 0.717 | 0.713 | 0.173 | -1.6 | -0.328 | 0.186 | 0.311 | -0.236 | 0.224 | -0.837 | 0.0444
TAGCCTAGGTCATCCGGGCCAGTATAGTGTCGGC | 4.52 | 3.54 | 0.755 | 2 | 0.281 | 3.48 | 1.95 | 2.35 | 0.0412 | 1.5 | 1.42 | 2.94 | 0.0914 | -0.657 | 1.35 | 2.07 | 0.0405 | 2.61 | -0.259 | 3.77
CGTCCAAGGTCATAGAAGGTCAGTGAAGACAGAT | 7.45 | 7.22 | 4.12 | 5.81 | 0.783 | 5.53 | 5.05 | 5.64 | 2.37 | 4.36 | 3.2 | 4.17 | 0.653 | 0.867 | 2.94 | 6.39 | 3.15 | 5.72 | 1.77 | 5.41
TAGCCTAGGTCATTCAGGGGCCAGTTTAGAAAGC | 4.19 | 3.81 | 1 | 3.32 | 0.887 | 3.8 | 1.98 | 2.15 | 0.497 | 1.59 | 1.47 | 2.77 | 0.115 | 0.428 | 0.877 | 2.37 | -0.0546 | 3.52 | -0.367 | 3.61
TCTTGTAGATCAGCAGGTTAAGAACGCTGGCCAA | -0.138 | -0.0946 | -0.388 | 0.178 | -0.52 | 0.745 | -0.296 | 1.38 | 2.39 | 1.59 | 1.41 | 0.294 | -0.675 | -0.754 | -0.66 | -0.00865 | -0.543 | 0.211 | -0.75 | 0.0804
ACAGACAGGTGATGAAGGTAACTCATGCTATCAT | -0.264 | -0.284 | 0.081 | -0.0857 | -0.304 | 0.0179 | 0.862 | -0.0647 | 0.121 | -0.0244 | 0.199 | 0.711 | -0.0414 | -0.123 | -0.0711 | -0.216 | -0.133 | -0.118 | 0.279 | 0.221
ACTCGGAGGACAAAGGGCAGAGCTACGCCAGTGA | 0.0109 | 0.0817 | -0.605 | -0.115 | -0.71 | 1.88 | 3.1 | 4.39 | 2.2 | 4.28 | 0.11 | 0.678 | -1.42 | -1.85 | 0.364 | -0.273 | -0.407 | 0.077 | -0.16 | 2.17
CTTCGGAGGACAACAGGAGGTCAGAGCTGCCAGA | 1.34 | 2.65 | 2.21 | 1.45 | -0.45 | 2.23 | 0.516 | 0.602 | -0.765 | 0.051 | 0.0715 | 0.767 | -2.3 | -1.62 | 1.69 | 2.41 | 0.525 | 2.64 | 0.557 | 2.98
CGTCCAAGTTCAGCAGGTCAGTGAAAGCGACGTG | 2.28 | 2.06 | 1.12 | 1.53 | -0.267 | 2.49 | 0.395 | 1.17 | -0.436 | 0.285 | 0.444 | 0.339 | -0.163 | -0.669 | 1.77 | 2.59 | 1.6 | 2.38 | 0.583 | 3.75
GCTTACGGGTCAGAGGTTATAGCATGAATAGAAT | 5.2 | 3.46 | 0.404 | 3.77 | 0.261 | 5.92 | 9.08 | 7.82 | 6.2 | 8.57 | 2.54 | 4.73 | 0.344 | 0.535 | 2.65 | 3.89 | 0.491 | 5.92 | 0.521 | 3.58
GATAGCAGGCCATTTGGGTCACTCAATGACGGGC | 0.302 | -0.115 | -0.247 | 0.0936 | -0.607 | 1.73 | 1.4 | 1.12 | -0.311 | 0.763 | 3.66 | 3.5 | -0.0916 | -0.698 | -0.0574 | 0.523 | 0.0979 | 0.747 | -0.472 | 1.55
TCGCGTAGGTTAGGGGCATTCAGAATGGCGTCGA | 0.432 | 0.41 | -0.522 | 0.996 | 0.176 | 1.04 | -0.162 | 1.01 | 1.38 | 1.41 | 0.918 | -0.148 | -0.436 | -0.621 | -0.168 | 0.489 | 0.0303 | 0.615 | -0.246 | 1.18
GCGACTGGGGCAAAGCAGGTTACCACAAGGTTGG | 0.61 | -0.0445 | -0.447 | 0.204 | -1.07 | 1.14 | 1.35 | 1.34 | -0.386 | 0.797 | 4.37 | 3.9 | -0.49 | -1.47 | 0.0526 | 0.473 | -0.466 | 0.796 | -0.331 | 0.888
CGAACTAGGTCTGAACAGGACAGTGAAGGATGAT | -0.499 | -0.813 | -0.618 | -0.891 | -0.912 | -0.134 | 0.652 | -0.276 | -0.221 | -0.128 | 1.88 | 0.996 | -0.255 | -0.111 | -0.44 | -0.688 | -0.469 | -0.635 | -0.454 | -0.192
ATGTGTAGGTTAGCTGGGGTCATTCAGACTAGGC | 4.6 | 5.92 | 2.89 | 4.92 | 2.24 | 4.77 | 2.38 | 3.24 | 1.16 | 2.54 | 2.74 | 3.09 | 1.93 | 2.25 | 3.23 | 6.41 | 5.39 | 6.36 | 2.17 | 3.25
ATATGTAGGTTACATCCCGGTCATTCAGGCTATG | 1.09 | 3.77 | 3.88 | 1.83 | 1.18 | 3.66 | 4.96 | 4.25 | 1.8 | 3.35 | 7.52 | 7.38 | 2.01 | 2.46 | 1.78 | 1.39 | 0.762 | 1.6 | 0.487 | 1.99
AATACAGGGTCACTAGGCGAGAGTAGGTACGAAT | 6.08 | 4.92 | 1.02 | 3.94 | 1.26 | 5.66 | 7.02 | 6.14 | 2.65 | 4.89 | 3.92 | 5.14 | 1.72 | 0.921 | 2.09 | 3.16 | 0.858 | 4.27 | 1.4 | 4.29
